Here are results for 40 compounds from PubChem BioAssay (NCI).

This is part of a sample that, as a whole, favours compounds with a hit. Of some 79,000 tested, about 15% had one in any assay. Unmarked numbers belong to inactive results. The source made the active and inactive calls. Cut-off read from the data, not from the text of the source: active = growth inhibition above about 70%; inactive = the rest.

One assay is described as follows: NCI Yeast Anticancer Drug Screen. Data for the mlh1 rad18 strain (AID 175). The settings on record: S. cerevisiae mlh1 rad18 strain growth inhibition; at 50.0 µM (retest, dose inferred, filed as 5.0); active compounds read high. The method, boiled down:
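Compound-treated yeast growth, normalised to vehicle controls. Strain bears defined DNA repair mutations.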
Take `CC(C)N=C(NC(C)C)SCCCCCCSC(=NC(C)C)NC(C)C`: the growth inhibition is -5%.
Same read-out and setting: in the case of `CCCCCOC(=S)SSSC(=S)OCCCCC` it was 97% (active); in that of `CCCCCCCCCCCCCCCC[N+](C)(C)CC(=O)O`, 97% (active); in that of `Cc1cc(C)c([O-])c(-[n+]2c(-c3ccccc3)cc(-c3ccccc3)cc2-c2ccccc2)c1`, 3%.
`CC(=O)NNc1ccc(Cl)cc1[N+](=O)[O-]`: the growth inhibition is 69%.
On the same count and under the same terms, in the case of `O=C(NC(=Nc1ccccc1)SCCSC(=Nc1ccccc1)NC(=O)c1ccccc1)c1ccccc1` it was 1%; in that of `CN(C)CCCNc1ccc(O)c2c1C(=O)c1ccccc1C2=O`, 99% (active); in that of `COC(=O)C(=O)C(/C=N/C(=S)NCCc1ccc(OC)c(OC)c1)=C(/O)c1ccc([N+](=O)[O-])cc1`, 8%.
On the same count and under the same terms, the result for `CCCC(=O)OCC1CC2C=CC1C2` (stereo not given) reads -5%; that for `CN(NC(=O)/C(=C/c1cc(Cl)cc(Cl)c1O)NC(=O)c1ccccc1)c1cnn(-c2ccccc2)c(=O)c1Cl`, 62%.
For the compound `CC(C)N(C(=O)CC1(O)CCCCC1)C(C)C`, the growth inhibition is -9%.
Same read-out and setting: in the case of `COC(=O)C1C(c2ccccc2)=N[C@@H](c2ccccc2)[C@H]1C(=O)OC` (stereo not given in full) it was 0%; in that of `O=C1C(=Cc2ccccc2O)N=C(c2ccccc2)N1n1c(-c2ccccc2)nc2ccccc2c1=O`, 39%.
Take `CCOc1ccc2c(c1)[n+]([O-])c(-c1ccc([N+](=O)[O-])cc1)c(N)[n+]2[O-]`: the growth inhibition was 93% (active).
The same measure, in the same setting: the result for `O=C(NCCCNCCCCNCCCNC(=O)c1cc(-c2ccccc2)nc2ccccc12)c1cc(-c2ccccc2)nc2ccccc12` reads 99% (active); that for `CC1=C(C(=O)Nc2cccc3ccccc23)C(c2cccc([N+](=O)[O-])c2)C(C(=O)Nc2cccc3ccccc23)=C(C)N1`, 23%.
On the same count and under the same terms, in the case of `O=C1OC(c2ccc(O)cc2)Sc2ccccc21` (stereo not given) it was 56%; in that of `CC(C)(C)c1ccc(-c2nc3ccccc3c(=O)o2)cc1`, 55%.
The same measure, in the same setting: the result for `O=C(N/C(=C/c1ccc(Cl)cc1Cl)c1nc2ccccc2s1)c1ccccc1` reads 98% (active); that for `O=C(O)C/C(=C\c1ccco1)C(=O)O`, -7%; that for `CN(C)Cc1cc(N=Nc2ccc(Cl)c(Cl)c2)ccc1O`, 56%.
As for `CC(=O)OC1C(O)C(C)OC(OC(=O)C2CCC3C(C2)OC2(CC(OC(=O)/C=C/c4ccccc4)C(C)CO2)C32CO2)C1OC1OC(C)C(O)C(O)C1O` (stereo not given), the growth inhibition was 97% (active).
In the case of `O=C1c2ccccc2C(=O)c2c(/C=C\N3CCCCC3)ccnc21`, the growth inhibition was 84% (active).
On the same count and under the same terms, the result for `CCN(CC)c1ccc(NC(CC(O)c2ccccc2)c2ccccc2)cc1` (stereo not given) reads -7%; that for `CCOC(=O)Nc1nc2ccc(SC#N)cc2s1`, 94% (active).
Still for that read-out and setting: in the case of `CSC(SC)C(SC)SC` it was 99% (active); in that of `N#CC(C(=O)C(=O)Nc1ccc(Cl)cc1)c1c(Cl)cccc1Cl` (stereo not given), 3%; in that of `CN(/N=C\c1cccc([N+](=O)[O-])c1)C(c1cccc([N+](=O)[O-])c1)N(C)/N=C/c1cccc([N+](=O)[O-])c1` (stereo not given), 40%.
The same measure, in the same setting: in the case of `Oc1cc(Br)cc2cc(Br)cnc12` it was 98% (active).
Take `COc1ccccc1C(C)c1ccc2ccccc2c1C(=O)O` (stereo not given): the growth inhibition was 94% (active).
The same measure, in the same setting: in the case of `Cc1ccnc2[nH]c3ccccc3c(=O)c12` it was 99% (active).
Same read-out and setting: in the case of `COc1cc(OC)c(/C=C\c2ccnc3ccccc23)c(OC)c1` it was 91% (active); in that of `COC(=O)C1(COCc2ccccc2)CCCC2OC21` (stereo not given), 10%.
On the same count and under the same terms, the result for `O=[N+]([O-])/C(=C\c1cccs1)c1ccccc1` reads 99% (active); that for `Cc1cc(C(O)(c2cc(C)c(O)c(C(=O)O)c2)c2cc(C)c(O)c(C(=O)O)c2)cc(C(=O)O)c1O`, -9%; that for `CC(C)C(C)(C(=O)O)C(C)C`, 0%.
With `CN(Cc1cc(Cl)cc(Cl)c1)CC(C(=O)c1ccccc1)c1ccccc1` (stereo not given), the growth inhibition is 91% (active).
Take `O=c1[nH]c(Cc2ccccc2)nc2c1sc1nc3ccccc3n12`: the growth inhibition is 83% (active).
As to `CC(NNC(=S)N1CCCC1)c1cccnn1` (stereo not given), the growth inhibition was 99% (active).
The same measure, in the same setting: in the case of `Cc1ccc2c(c1)C(O)(c1ccccc1)CCS2` (stereo not given) it was 94% (active).

Staying with this assay, now noted: S. cerevisiae mlh1 rad18 strain growth inhibition; at 50.0 µM; active compounds read high.
Regarding `CC(C)N=C(NC(C)C)SCCCCCCSC(=NC(C)C)NC(C)C`, the growth inhibition was 6.9%.
On to `CCCCCOC(=S)SSSC(=S)OCCCCC`, for which the growth inhibition was 21.9%.
On the same count and under the same terms, the result for `CCCCCCCCCCCCCCCC[N+](C)(C)CC(=O)O` reads 7.85%.
The same measure, in the same setting: the result for `Cc1cc(C)c([O-])c(-[n+]2c(-c3ccccc3)cc(-c3ccccc3)cc2-c2ccccc2)c1` reads 89.7% (active).
Still for that read-out and setting: the result for `CC(=O)NNc1ccc(Cl)cc1[N+](=O)[O-]` reads 91% (active).
With `O=C(NC(=Nc1ccccc1)SCCSC(=Nc1ccccc1)NC(=O)c1ccccc1)c1ccccc1`, the growth inhibition is 78% (active).
In the case of `CN(C)CCCNc1ccc(O)c2c1C(=O)c1ccccc1C2=O`, the growth inhibition was 89.6% (active).
Still for that read-out and setting: in the case of `COC(=O)C(=O)C(/C=N/C(=S)NCCc1ccc(OC)c(OC)c1)=C(/O)c1ccc([N+](=O)[O-])cc1` it was -9.7%.
Same read-out and setting: the result for `CCCC(=O)OCC1CC2C=CC1C2` (stereo not given) reads -3.9%.
On the same count and under the same terms, in the case of `CN(NC(=O)/C(=C/c1cc(Cl)cc(Cl)c1O)NC(=O)c1ccccc1)c1cnn(-c2ccccc2)c(=O)c1Cl` it was 67%.
Turning to `CC(C)N(C(=O)CC1(O)CCCCC1)C(C)C`, the growth inhibition is 1.85%.
As to `COC(=O)C1C(c2ccccc2)=N[C@@H](c2ccccc2)[C@H]1C(=O)OC` (stereo not given in full), the growth inhibition is 76.7% (active).
As to `O=C1C(=Cc2ccccc2O)N=C(c2ccccc2)N1n1c(-c2ccccc2)nc2ccccc2c1=O`, the growth inhibition was 73.3% (active).
For `CCOc1ccc2c(c1)[n+]([O-])c(-c1ccc([N+](=O)[O-])cc1)c(N)[n+]2[O-]`, the growth inhibition was 97.4% (active).
On the same count and under the same terms, in the case of `O=C(NCCCNCCCCNCCCNC(=O)c1cc(-c2ccccc2)nc2ccccc12)c1cc(-c2ccccc2)nc2ccccc12` it was 90% (active).
With `CC1=C(C(=O)Nc2cccc3ccccc23)C(c2cccc([N+](=O)[O-])c2)C(C(=O)Nc2cccc3ccccc23)=C(C)N1`, the growth inhibition is 88.1% (active).
Still for that read-out and setting: in the case of `O=C1OC(c2ccc(O)cc2)Sc2ccccc21` (stereo not given) it was 40%.
For the compound `CC(C)(C)c1ccc(-c2nc3ccccc3c(=O)o2)cc1`, the growth inhibition is 85% (active).
Same read-out and setting: the result for `O=C(N/C(=C/c1ccc(Cl)cc1Cl)c1nc2ccccc2s1)c1ccccc1` reads 98.2% (active); that for `O=C(O)C/C(=C\c1ccco1)C(=O)O`, -16.4%.
The same measure, in the same setting: the result for `CN(C)Cc1cc(N=Nc2ccc(Cl)c(Cl)c2)ccc1O` reads 84.7% (active); that for `CC(=O)OC1C(O)C(C)OC(OC(=O)C2CCC3C(C2)OC2(CC(OC(=O)/C=C/c4ccccc4)C(C)CO2)C32CO2)C1OC1OC(C)C(O)C(O)C1O` (stereo not given), 88% (active); that for `O=C1c2ccccc2C(=O)c2c(/C=C\N3CCCCC3)ccnc21`, 90.6% (active).
As to `CCN(CC)c1ccc(NC(CC(O)c2ccccc2)c2ccccc2)cc1` (stereo not given), the growth inhibition was 24.5%.
On the same count and under the same terms, the result for `CCOC(=O)Nc1nc2ccc(SC#N)cc2s1` reads 50.5%.
Same read-out and setting: the result for `CSC(SC)C(SC)SC` reads -1.15%; that for `N#CC(C(=O)C(=O)Nc1ccc(Cl)cc1)c1c(Cl)cccc1Cl` (stereo not given), 24.9%; that for `CN(/N=C\c1cccc([N+](=O)[O-])c1)C(c1cccc([N+](=O)[O-])c1)N(C)/N=C/c1cccc([N+](=O)[O-])c1` (stereo not given), 40.6%.
The same measure, in the same setting: in the case of `Oc1cc(Br)cc2cc(Br)cnc12` it was 78.3% (active); in that of `COc1ccccc1C(C)c1ccc2ccccc2c1C(=O)O` (stereo not given), 96% (active); in that of `Cc1ccnc2[nH]c3ccccc3c(=O)c12`, 77.7% (active).
`COc1cc(OC)c(/C=C\c2ccnc3ccccc23)c(OC)c1`: the growth inhibition is -2.05%.
The same measure, in the same setting: the result for `COC(=O)C1(COCc2ccccc2)CCCC2OC21` (stereo not given) reads 6.5%; that for `O=[N+]([O-])/C(=C\c1cccs1)c1ccccc1`, 99.3% (active); that for `Cc1cc(C(O)(c2cc(C)c(O)c(C(=O)O)c2)c2cc(C)c(O)c(C(=O)O)c2)cc(C(=O)O)c1O`, 10.3%.
Still for that read-out and setting: in the case of `CC(C)C(C)(C(=O)O)C(C)C` it was 2.75%; in that of `CN(Cc1cc(Cl)cc(Cl)c1)CC(C(=O)c1ccccc1)c1ccccc1` (stereo not given), 97.3% (active); in that of `O=c1[nH]c(Cc2ccccc2)nc2c1sc1nc3ccccc3n12`, -7.45%.
In the case of `CC(NNC(=S)N1CCCC1)c1cccnn1` (stereo not given), the growth inhibition is 85.3% (active).
For `Cc1ccc2c(c1)C(O)(c1ccccc1)CCS2` (stereo not given), the growth inhibition was 94.3% (active).
